Bioassay records deposited in PubChem by National Center for Advancing Translational Sciences (NCATS).
The list is not random: actives were taken first. Their share in the collection is about 0.47%.
AID inh – blocks human AID cytidine deaminase activity | AID deamination FRET fluorescence, UDG-coupled, 4 h | actives 0.32% (n = 91,000) | AID 1347428 | Q9GZX7 | Potency, µM (titrated, usually from 115 µM), actives largely listed as inhibitors; note: nearly all actives have a fitted effect of over 25% in size
Target sequence (Q9GZX7 whole entry, looked up): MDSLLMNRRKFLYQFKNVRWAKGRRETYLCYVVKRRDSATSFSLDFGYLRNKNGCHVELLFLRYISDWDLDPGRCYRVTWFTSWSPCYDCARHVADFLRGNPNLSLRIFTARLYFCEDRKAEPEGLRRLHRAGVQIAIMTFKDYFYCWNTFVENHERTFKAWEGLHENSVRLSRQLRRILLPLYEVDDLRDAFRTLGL
UDG counter – counter-screen for AID inhibitors: uracil-DNA glycosylase inhibition. FRET deamination/UDG coupled assay, UDG read, 4 h. Potency, µM (titrated, usually from 115 µM), usual class: inhibitors. actives 0.14% (n = 91,000); note: nearly all actives have a fitted effect of over 65% in size
Large screens that a line does not name were inactive; ! = not confirmed by another sample. Calls come from the whole dose curve; as a rule, active = well fitted curve in the direction sought with a large enough effect; inconclusive = small, poorly fitted or top-dose-only effect, or another doubt; inactive = no such curve, though single readings can be large; an effect the other way counts as inactive or inconclusive.

CC(C)(C)c1ccc(-c2nc(SCCOc3ccc(Cl)cc3)n3[nH]c(=O)cc3n2)cc1	AID inh inconclusive
O=C(c1ccccc1O)N1CCN(C(=O)c2cc(=O)[nH]c3ccccc23)CC1	none
CC1Sc2ccc(C(=O)NNC(=O)CSc3cccc4cccnc34)cc2NC1=O (centres undefined)	AID inh 22.4µM
Cc1cc(Nc2cccc(C(F)(F)F)c2)nc2ccc(NC(=O)Cc3ccc(Cl)cc3)cc12	AID inh 35µM
O=C(CC(c1ccccc1)c1ccccc1)Oc1cc(Cl)ccc1Cl	none
CCc1cccc(NC(=O)C2CCN(S(=O)(=O)c3cccc(-c4noc(C)n4)c3)CC2)c1	UDG counter 79µM
Cc1ccc(Cl)cc1NC(=O)Nc1cn(CC(C)C)c(=O)c2ccccc12	AID inh 79µM
O=C(O)c1cc(Nc2nc(-c3ccccc3)cs2)ccc1O	AID inh inconclusive
COCCSc1nnc(-c2ccc(Cl)cc2)n1-c1ccc(OC)cc1	none
NNc1cccc(S(=O)(=O)c2cccc(NN)c2)c1	AID inh inconclusive, UDG counter 45µM
Cc1ccc2nc(CN3CCN(S(=O)(=O)c4ccccc4)CC3)oc2c1	none
CCCCNC1C2CC3CC1CC(C2)C3NCCCC (centres undefined)	none
COc1cc(C2CC(=O)Nc3ccsc32)ccc1OCC(N)=O (centres undefined)	none
Cc1nnc(SCc2nc(-c3ccc(Cl)cc3)no2)n1-c1ccc(F)cc1	AID inh inconclusive, UDG counter 79.4µM
CCOC(=O)c1cc(NC(=O)c2cccc(-c3cc4ccccc4oc3=O)c2)ccc1N1CCOCC1	none
CNC(=O)c1ccc(-c2nc(CN3CCN(C(=O)Nc4ccc(OC)cc4)CC3)c(C)o2)cc1	none
CC12CCCC(C(N)=O)(CCC1)C2	none
CC(C)Oc1cccc(C2CC(=O)Nc3nc(N)sc32)c1 (centres undefined)	AID inh 28.2µM
Cn1c(=O)c2c(nc(CN3CCN(c4ccc(F)cc4)CC3)n2Cc2ccccc2)n(C)c1=O	none
CCc1ccc(CN(Cc2ccco2)C(=O)c2ccc(OC)cc2)cc1	AID inh 40µM
COc1ccc(-c2c(C#N)c(SCC(=O)Nc3ccccc3C)nc(C)c2C(=O)Nc2ccc(Cl)cc2)cc1	UDG counter inconclusive
COc1ccc(S(=O)(=O)N(CC(=O)NCc2ccccc2)c2ccc(C)cc2)cc1OC	none
CC(=O)c1ccc(NC(=O)CC2Nc3cccc4cccc(c34)NC2=O)cc1 (centres undefined)	AID inh 79.4µM, UDG counter inconclusive
COc1ccc(Nc2nc(Nc3ccc(F)cc3)nc3nccnc23)cc1	AID inh 25µM
CCC(NC(C)C)C(O)c1ccc(O)c(O)c1 (centres undefined)	AID inh 44.7µM
FC(F)(F)c1cccc(-n2nnnc2C2(N3CCOCC3)CCCC2)c1	UDG counter 89µM
N#Cc1cccnc1NCCCNc1ncccc1C#N	none
O=C(/C=C/c1ccc(O)cc1)c1ccc(-c2cccs2)cc1	none
CCOc1ccccc1N1CC(c2nc3ccccc3n2CCCCOc2cc(C)ccc2C)CC1=O (centres undefined)	none
COc1ccc(S(=O)(=O)N(CC(=O)Nc2cc(C)cc(C)c2)c2ccc(Cl)cc2)cc1	none
CC1CCN(C(CNC(=O)Cn2c(=O)c3c(ncn3C)n(C)c2=O)c2cccs2)CC1 (centres undefined)	none
Clc1ccccc1-c1nnc(SCc2nc(-c3ccccc3)no2)n1-c1ccccc1	AID inh inconclusive, UDG counter 79µM
CCOc1ccc(-c2noc(CSc3nnc(-c4ccccc4)n3-c3ccccc3)n2)cc1	none
CC(C)NCC(O)c1cc(O)cc(O)c1 (centres undefined)	none
CCOc1ccc(CN(CC)Cc2cc(=O)oc3ccc(OC)cc23)cc1	none
Cc1cccc(-n2c(SCc3nc(-c4ccccc4C)no3)nnc2-c2ccccc2)c1	none
Cc1ccc(CCNC(=O)c2sc3ncccc3c2-n2cccc2)cc1	none
Cc1n[nH]c(C)c1Cl	none
Cc1nn(-c2ccccc2)c(OC(=O)C(C)C)c1Sc1ccc(Cl)cc1	AID inh inconclusive
Cc1ccccc1Cn1c(SCc2ccc(C(=O)NCc3cccs3)cc2)nc2ccncc21	none
Clc1cccc(CSc2nc3ncccc3o2)c1	none
Cc1ccc(-c2nc(-c3nc(-c4ccc(C)cc4C)cs3)sc2C)cc1	none
Cc1nn(-c2ccc3nnc(C)n3n2)c2c1C(c1cccc(OC(C)C)c1)CC(=O)N2 (centres undefined)	none
O=C(C1=C(O)C(=O)N(c2nc3ccc(Cl)cc3s2)C1c1ccco1)c1ccco1 (centres undefined)	AID inh 50.1µM
COc1ccccc1OCCSc1nc(-c2ccc(C(C)(C)C)cc2)nc2cc(=O)[nH]n12	AID inh 79µM
Cc1cccc(-n2nnnc2C2(N3CCCC3)CCCC2)c1	none
Cc1ccc(-c2ccc(/C=N/Nc3ccc(S(N)(=O)=O)cc3)o2)c([N+](=O)[O-])c1	none
N#C/C(=C\c1ccnc2ccccc12)c1nc2ccccc2s1	AID inh inconclusive, UDG counter 79µM
Cc1cccc(-c2cccc(N)c2)c1	none
Cc1ccc([N+](=O)[O-])cc1S(=O)(=O)Nc1cccc(C#Cc2cccs2)c1	none
O=C1Cc2cc(-c3csc(Nc4ccccc4F)n3)ccc2N1	UDG counter inconclusive
CCOC(=O)c1ccc(NC(=O)CC2Nc3cccc4cccc(c34)NC2=O)cc1 (centres undefined)	AID inh inconclusive
Cc1oc(-c2ccccc2Cl)nc1CS(=O)(=O)CC(=O)NC(C)CCc1ccccc1 (centres undefined)	AID inh 20µM
O=C(CCl)N(Cc1ccsc1)C1CC1	none
CCC(=O)Oc1c(Sc2ccc(Cl)cc2)c(C)nn1C(C)(C)C	UDG counter 79µM
COC(=O)c1ccc(OCC(=O)c2ccc3c(c2)OCCO3)cc1	none
C=CCc1ccccc1OCCSc1nc(-c2ccc(C(C)(C)C)cc2)nc2cc(=O)[nH]n12	AID inh inconclusive
CCc1ccc2c(c1)NC(c1ccc(OC)cc1)=NC(c1ccncc1)=N2	AID inh inconclusive, UDG counter 89µM
Cc1ccc(-n2c(SCc3nc(-c4ccc(Cl)cc4)no3)nnc2-c2ccncc2)cc1	AID inh 35µM, UDG counter inconclusive
Cc1cc(C)c(S(=O)(=O)N2CCN(Cc3nc4ccc(C)cc4o3)CC2)c(C)c1	AID inh inconclusive, UDG counter 89.1µM
COc1cccc(NC(=O)Cn2c(=O)oc3cc(S(=O)(=O)N4CCCCC4)ccc32)c1	UDG counter 89.1µM
COc1ccc(OC)c(-c2noc(CSc3nnc(-c4ccccc4)n3-c3ccccc3)n2)c1	none
O=C(NCc1cccs1)c1ccc(CSc2nc3ccncc3n2Cc2ccccc2F)cc1	AID inh 79.4µM
Cc1ccc(OCCCSc2nc(-c3ccc(C(C)(C)C)cc3)nc3cc(=O)[nH]n23)cc1C	AID inh 45µM, UDG counter inconclusive
Cc1cc(C)c2c(-n3cccc3)c(C(=O)NCC(C)c3ccccc3)sc2n1 (centres undefined)	AID inh inconclusive
O=C(NCCc1ccccc1Cl)c1sc2ncccc2c1-n1cccc1	AID inh 35µM
Cc1nc(-c2cccc(S(=O)(=O)N3CCC(C(=O)NCc4ccccc4Cl)CC3)c2)no1	UDG counter inconclusive
CC(C)NC[C@H](O)c1ccc(O)c(O)c1	AID inh 79.4µM!
COc1ccc(C2=NC(c3ccncc3)=Nc3ccc(OC)cc3N2)cc1	none
COc1ccc(-c2nn(-c3ccccc3)cc2C2NC(=O)NC(C)=C2C(=O)OC(C)C)cc1OC (centres undefined)	AID inh inconclusive
CCOC(=O)C1=C(C)NC(=O)NC1c1cn(-c2ccccc2)nc1-c1ccc(OC(C)C)cc1 (centres undefined)	AID inh 28µM
COc1ccc(Nc2nc3ccccc3nc2NS(=O)(=O)c2ccc(NC(C)=O)cc2)cc1OC	none
